Screens (PubChem)
Pol kappa inh-1 – DNA polymerase kappa (human) inhibition; Potency, µM (titrated, usually from 107 µM), for the others: top-dose activity, negative = inhibition, most hits filed as inhibitors; purified Pol kappa, fluorescent DNA synthesis assay, 10 min; Q9UBT6; 400,000 tested, 0.53% active; also: potency is read from the fitted curve at half-maximal effect; % is scaled to controls: 0 for no effect and ±100 for the full control effect
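Readout: fluorescence, taken kinetically at 0 and 10 min. Conditions: 10 nM Pol kappa, 15 min RT compound preincubation, 50 nM substrate final. Controls: enzyme-free buffer wells.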
Pol iota inh – blocks human DNA polymerase iota activity; Q9UNA4; Pol iota fluorescent replication assay, 10 min; Potency, µM (doses to about 115 µM), for inactives: top-dose activity, negative = inhibition, usual class: inhibitors; 390,000 tested, 1% active; AID 588590; also: potency is read from the fitted curve at half-maximal effect
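Pol iota at 10 nM preincubated 15 min with compounds at room temperature; reaction started with fluorescent substrate, 50 nM final. Fluorescence read kinetically at 0 and 10 min; buffer-only wells as negative control.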
POLB inh – inhibitors of human DNA polymerase beta | P06746 | Pol beta primer extension/strand displacement, fluorescence kinetic | Potency, µM (series often up to 114 µM), for the others: at the top dose activity change, negative = inhibition, hits mostly inhibitors | 340,000 tested, 1.3% active | AID 485314; also: potency is read from the fitted curve at half-maximal effect; % is scaled to controls: 0 for no effect and ±100 for the full control effect
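Kinetic readout of DNA synthesis with strand displacement by Pol beta. Compound and 10 nM enzyme sit 15 min at room temperature; 50 nM substrate starts the reaction, read immediately and at 10 min.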
GLS inhibitor – blocks human kidney-isoform glutaminase activity; O94925; GLS enzymatic activity, qHTS titration; Potency, µM (highest dose often 45.5 µM), inactives show top-dose activity change, negative = inhibition, actives largely listed as inhibitors; 410,000 tested, 0.21% active; AID 624170; also: potency is read from the fitted curve at half-maximal effect; % is scaled to controls: 0 for no effect and ±100 for the full control effect
Target sequence (O94925 whole entry, looked up, canonical isoform): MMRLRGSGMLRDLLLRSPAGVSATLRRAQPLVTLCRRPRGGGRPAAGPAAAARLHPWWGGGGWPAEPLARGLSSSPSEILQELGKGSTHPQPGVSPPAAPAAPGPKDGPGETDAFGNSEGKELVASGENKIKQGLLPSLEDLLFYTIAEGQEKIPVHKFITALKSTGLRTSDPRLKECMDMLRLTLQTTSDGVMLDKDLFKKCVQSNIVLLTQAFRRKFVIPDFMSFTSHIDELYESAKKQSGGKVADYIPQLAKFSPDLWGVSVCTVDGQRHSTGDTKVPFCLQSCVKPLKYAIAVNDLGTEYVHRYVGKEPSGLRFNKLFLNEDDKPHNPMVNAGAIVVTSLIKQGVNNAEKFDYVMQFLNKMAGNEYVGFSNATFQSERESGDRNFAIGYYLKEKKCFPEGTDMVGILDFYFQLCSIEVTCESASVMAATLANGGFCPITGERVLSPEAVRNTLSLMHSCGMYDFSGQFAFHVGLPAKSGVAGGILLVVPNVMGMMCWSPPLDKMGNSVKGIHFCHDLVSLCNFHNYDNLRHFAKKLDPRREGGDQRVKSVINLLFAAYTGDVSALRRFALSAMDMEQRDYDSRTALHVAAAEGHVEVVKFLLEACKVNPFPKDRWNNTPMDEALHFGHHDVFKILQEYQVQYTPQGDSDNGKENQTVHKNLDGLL
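hKGA in 45 mM KH2PO4 (pH 8.2), 0.02% Tween-20 with compound, then 1mM L-Glutamine (stock as added) plus glutamate oxidase/HRP/Amplex red coupling mix. Fluorescence read initially and after 30 min at RT; signal change reflects glutamate formation.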
Pol eta inh-1 – DNA polymerase eta (human) inhibition; recombinant Pol eta, fluorescent DNA replication assay; Potency, µM (titrated, usually from 114 µM), inactives show at the top dose activity change, negative = inhibition, hits mostly inhibitors; 390,000 tested, 1.2% active; also: potency is read from the fitted curve at half-maximal effect; % is scaled to controls: 0 for no effect and ±100 for the full control effect
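Pol eta at 10 nM preincubated with compounds 15 min at room temperature; reaction started with fluorescent substrate (50 nM final) and read kinetically at 0 and 10 min.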
KAT2A inh – blocks human GCN5L2 histone acetyltransferase. GCN5L2 HAT assay, ThioGlo1 CoA-SH fluorescence. 390,000 tested, 0.21% active. Potency, µM (highest dose often 58.9 µM), for inactives: at the top dose activity change, negative = inhibition, hits mostly inhibitors. AID 504327; also: potency is read from the fitted curve at half-maximal effect; % is scaled to controls: 0 for no effect and ±100 for the full control effect
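Fluorescence readout, Ex340nm/Em540nm: ThioGlo1 (50uM final) reacts with free CoA thiol released as 20nM GCN5L2 acetylates H3(1-25) peptide (75uM) using acetyl-CoA (70uM). Compound and enzyme sat 15 min beforehand; 20 min room-temperature reaction.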
GALK confirm – galactokinase (human) inhibition, confirmation; purified GALK, Kinase-Glo ATP depletion luminescence; Potency, µM (top dose mostly 115 µM), for the others: at the top dose activity, negative = inhibition, most hits filed as inhibitors; shares compounds with Pol eta inh-1; AID 2015; 150 tested, 70% active
GALK redox cs – counter-screen for GALK inhibitors: redox cycling H2O2 generation | shares compounds with Pol eta inh-1 | Phenol red-HRP H2O2 redox cycling, absorbance 600 nm | Potency, µM (series often up to 115 µM), inactives show at the top dose activity change, negative = H2O2 signal, actives largely listed as inhibitors | 150 tested, 40% active | AID 2035
HEK293 tox – reduces HEK-293 cell viability in GALK counter-screen; shares compounds with Pol eta inh-1; HEK-293 viability, ATP luminescence (CellTiter-Glo), 24/48 h; Potency, µM (titrated, usually from 46.1 µM), for the others: at the highest dose activity change, negative = cytotoxicity, actives largely listed as inhibitors; 170 tested, 10% active; AID 2547; also: potency is read from the fitted curve at half-maximal effect; % is scaled to controls: 0 for no effect and ±100 for the full control effect
Pol kappa inh-2 – confirmation of human DNA polymerase kappa inhibitors; 920 tested, 76% active; Potency, µM, hits mostly inhibitors; purified Pol-kappa, fluorescent strand-displacement substrate; shares compounds with Pol eta inh-1; also: potency is read from the fitted curve at half-maximal effect
Pol eta inh-2 – Pol eta (human) inhibition, cherry-pick confirmation; shares compounds with Pol eta inh-1; Pol eta primer extension, TAMRA/BHQ fluorescence, 10 min; Potency, µM, usual class: inhibitors; 2,600 tested, 64% active; also: potency is read from the fitted curve at half-maximal effect
* = called active by the depositor; ? = inconclusive; nt = no result given; [ ] = remark or other dose. Most compounds without a hit are left out; they make up all but 2.4% or so of the library. Calls follow the shape of the dose curve; as a rule, active = well fitted curve in the direction sought with a large enough effect; inconclusive = small, poorly fitted or top-dose-only effect, or another doubt; inactive = no such curve, though single readings can be large; an effect the other way counts as inactive or inconclusive.

SMILES | Pol kappa inh-1 | Pol iota inh | POLB inh | GLS inhibitor | Pol eta inh-1 | KAT2A inh | Pol eta inh-2 | others
COc1ccc(NC(=O)C2CCCN(c3nnc(C)c4c(C)n(-c5ccccc5)nc34)C2)cc1Cl (stereo not given) | ? | -30% | 71µM* | -26% | 35µM* | -26% | ? | Pol kappa inh-2=17*
CCCOc1cc2c(C#N)c(N3CCCC3)nc(N)c2c(N)n1 | -24% | ? | nt | 2% | 45µM* | nt | ?
COc1cccc(NC(=O)Cn2c(=O)n(-c3ccccc3)c(=O)c3c2c2cc(OC)ccc2n3C)c1 | -11% | 6% | -5% | 9% | -4% | -1% | nt
Cc1nc(Nc2nc3ccccc3o2)nc2c1CCCC2 | nt | nt | nt | nt | nt | nt | nt | HEK293 tox=-13%
O=C(NN1C(=O)C2CC=C(Cl)CC2C1=O)c1ccncc1 (stereo not given) | 50µM* | 40µM* | 3.2µM* | -8% | 10µM* | 2% | 60*
COCCSc1nnc(NC(=O)Cc2cccs2)s1 | 0% | ? | -39% | -2% | ? | -8% | nt
CCOCC(=O)Nc1cccc(-c2nc3cccnc3s2)c1C | -3% | 25% | 0% | 0% | -16% | -6% | nt
CC(=O)c1ccc(S(=O)(=O)Nc2ccc(-c3ccc4nnc(C)n4n3)cc2)cc1 | ? | -86% | 28µM* | -6% | 20µM* | -10% | ?
Cc1c(C#N)c(O)[nH]c(=O)c1N=Nc1ccc(S(N)(=O)=O)cc1 | -41% | ? | 7% | 9% | 25µM* | -24% | 85* | Pol kappa inh-2=?
Cc1ccc(CN2CCOCCS2(=O)=O)cc1 | -13% | 21% | nt | nt | nt | nt | nt
CC(C)c1ccc(NS(=O)(=O)c2ccc3[nH]cc(C(=O)NCC4CCCO4)c(=O)c3c2)cc1 (stereo not given) | -22% | 79µM* | 32µM* | -7% | 89µM* | -6% | ? | Pol kappa inh-2=38*
O=c1c(O)c(-c2ccc(O)cc2)oc2cc(O)ccc12 | -11%[19.4 µM] | nt | nt | nt | nt | nt | nt
CN(C)c1cccc(C(=O)OCC(=O)Nc2nccs2)c1 | -15% | ? | 23% | 41% | ? | 1% | ?
Cc1ccc(Cl)cc1NC(=O)CN1C(=O)CCc2ccccc21 | 2% | 17% | 0% | 3% | -9% | -11% | nt
N=C1S/C(=C\c2ccc(-c3cccc(Cl)c3)o2)C(=O)N1c1nccs1 | -43% | ? | 8.9µM* | -9% | 10µM* | 36% | ? | Pol kappa inh-2=24*
COc1ccc(Cn2ccc3nc(C)c(C(=O)Nc4ccc(OC)cc4OC)cc3c2=O)cc1 | 23% | 19% | 0% | 1% | -12% | 5% | nt
COc1ccc([N+](=O)[O-])cc1NC(=O)CS(=O)(=O)c1ccc(C)cc1 | -9% | -8% | 2% | 0% | -6% | 0% | nt
O=C(N/N=C1/C(=O)c2cccc3cccc1c23)c1ccc(Cl)cc1 | -42% | 49% | ? | -4% | 8.9µM* | -22% | ?
CN1C[C@H]2c3ccccc3Oc3ccc(Cl)cc3[C@@H]2C1 | nt | nt | nt | 7% | nt | nt | nt
Cc1ccc(C)c(NC(=O)CN(C)C(=O)c2cccc(Oc3ccccc3)c2)c1 | -13% | 2% | nt | 2% | -3% | -13% | nt
CC1(C)CC(=O)C2=C(C1)c1c(ccc3ccccc13)NC2c1ccc(C(=O)O)cc1 (stereo not given) | -9% | 21% | 15% | 3% | 4% | -30% | nt
CN1C(=O)S/C(=C\c2ccccc2OCc2ccc(C(=O)O)cc2)C1=O | -7% | 19% | -1% | 8% | ? | -15% | nt
Cc1sc2ccccc2[n+]1CCc1ccccc1 | -13% | ? | nt | nt | nt | nt | nt
Fc1ccc(CCNc2ncnc3nc[nH]c23)cc1 | 2% | -1% | nt | nt | nt | nt | nt
CC1=C(C(=O)O)N2C(=O)C(NC(=O)c3nn(C)c(C)c3Cl)C2SC1 (stereo not given) | -26% | ? | 9% | 3% | 32µM* | -25% | 48* | Pol kappa inh-2=42*
SMILES | Pol kappa inh-1 | Pol iota inh | POLB inh | GLS inhibitor | Pol eta inh-1 | KAT2A inh | Pol eta inh-2 | others
COC(=O)Cc1cc(C)cc2c(=O)cc(-c3ccoc3)oc12 | -41% | ? | nt | -3% | 50µM* | nt | ?
N=C1/C(=C/c2cccs2)C(=O)N=C2SN=C(SCc3ccccc3)N12 | -4% | ? | ? | 31% | 25µM* | ? | nt | GALK confirm=42µM*;GALK redox cs=1%;HEK293 tox=-7%
COc1cc(/C=C2/C(=N)N3C(c4ccccc4)=CSC3=NC2=O)ccc1OCC(=O)O | -27% | -30% | -22% | 15% | 20µM* | -1% | ?
C=CCn1c(O)c(N=NC(=O)CNC(=O)/C=C/c2ccc(OC)cc2)c2ccccc21 | -13% | 15% | 39% | 4% | 10% | -2% | nt
c1ccc2sc(N3CCOCC3)nc2c1 | 7% | 15% | 15% | 3% | -10% | -11% | nt
NS(=O)(=O)c1ccc(NC(=O)COC(=O)c2ccc([N+](=O)[O-])s2)cc1 | -22% | 79µM* | 7.1µM* | -7% | ? | 0% | nt | GALK confirm=33µM*;GALK redox cs=21µM*;HEK293 tox=0%
O=C(O)/C=C/C(=O)c1ccc2c(c1)CCc1ccccc1-2 | -15% | 1.6µM* | nt | ? | 35µM* | -23% | ?
CCOC(=O)c1ccc(NC2=CC(=O)C(=O)c3ccccc32)cc1 | -6% | ? | 3% | -4% | 35µM* | -3% | ?
